Experimental findings from PubChem BioAssay are described below.

Assay [1] is described as follows: small molecules captured by biotinylated probe aFSTL3 – biochemical, small-molecule microarray, fluorescence 635/667, stem cell growth factor project, primary screen (AID 1064).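 Also: measures binding of the biotinylated anti-FSTL3 antibody to printed compounds.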 The following applies: higher = more signal.
Assay [2] is described as follows: binders from COS7 lysate, DM2A8 probe, primary screen, torsin A project, cell lysate, small-molecule microarray, fluorescence 635/667 (AID 1065). The following applies: higher = more signal, COS7 lysate expressing mutant human TOR1A.
Assay [3] can be described thus: small molecules captured by biotinylated probe aFGF2 – biochemical, small-molecule microarray, fluorescence 635/667, stem cell growth factor project, primary screen (AID 1067).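 Also: measures binding of biotinylated aFGF2 protein to printed compounds on slides; z-score merges feature fluorescence and signal-to-noise across triplicate slides.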 To be noted: higher = more signal.
A short description of assay [4]: small molecules captured by biotinylated probe aFGF10 – biochemical, small-molecule microarray, fluorescence 635/667, stem cell growth factor project, primary screen (AID 1071).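 Also: score merges 667 nm spot intensity and signal to noise from triplicate slides.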 To be noted: higher = more signal.
The target of assay [5] is Neurogenic locus notch homolog protein 2 (Homo sapiens) (UniProt Q04721). Nature of the assay: small molecules binding Notch2 protein – biochemical, small-molecule microarray, 635 nm fluorescence, stem cell growth factors, primary screen (AID 1073). To be noted: higher = more signal.
The target of assay [6] is Pro-neuregulin-1, membrane-bound isoform (Homo sapiens) (UniProt Q02297). As to the kind of experiment: small molecules binding neuregulin-1 protein – biochemical, small-molecule microarray, fluorescence 635/667, psychiatric disease protein project, primary screen (AID 1075).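 Also: score combines 667 nm spot fluorescence with signal to noise.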 The following applies: NRG1 binding, 635 nm fluorescence, higher = more signal.
Chain of Pro-neuregulin-1, membrane-bound isoform (Homo sapiens) (Q02297 whole entry, looked up, the tested form may be a part, canonical isoform): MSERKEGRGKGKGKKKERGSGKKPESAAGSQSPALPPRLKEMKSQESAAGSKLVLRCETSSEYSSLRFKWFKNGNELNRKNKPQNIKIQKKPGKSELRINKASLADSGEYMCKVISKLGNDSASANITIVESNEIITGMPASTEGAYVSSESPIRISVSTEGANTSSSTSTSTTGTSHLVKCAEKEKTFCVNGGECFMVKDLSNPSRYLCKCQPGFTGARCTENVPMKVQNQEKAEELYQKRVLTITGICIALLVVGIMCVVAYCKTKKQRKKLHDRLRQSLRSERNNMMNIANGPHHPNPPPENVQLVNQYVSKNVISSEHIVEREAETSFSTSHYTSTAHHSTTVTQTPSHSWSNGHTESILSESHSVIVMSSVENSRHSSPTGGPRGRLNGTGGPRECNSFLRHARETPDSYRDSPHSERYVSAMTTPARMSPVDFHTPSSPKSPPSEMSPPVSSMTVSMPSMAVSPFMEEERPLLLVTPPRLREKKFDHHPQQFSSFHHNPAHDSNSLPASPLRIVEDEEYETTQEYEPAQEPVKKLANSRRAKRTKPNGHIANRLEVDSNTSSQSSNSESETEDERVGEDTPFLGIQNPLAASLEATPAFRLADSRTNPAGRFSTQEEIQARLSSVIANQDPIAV
The test system of assay [7] is Neuregulin-1 EGF-like domain. As to the kind of experiment: small molecules binding NRG1 EGF domain – biochemical, small-molecule microarray, 635 nm fluorescence, primary screen (AID 1081).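 Also: binding of the protein to compounds printed on small-molecule microarray slides.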 The following applies: higher = more signal.
Assay [8] can be described thus: FRG1 expression reporter modulators in myotubes – cell-based, C2C12 myotubes, firefly/Renilla luciferase, luminescence, FRG1 inhibition for FSHD, primary screen (AID 1084). To be noted: FRG1 promoter luciferase, higher = more signal, called active from +8 up or from −8 down.
Assay [9] is described as follows: small molecules captured by biotinylated probe aFST – biochemical, small-molecule microarray, fluorescence 635/667, stem cell growth factor project, primary screen (AID 1086).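 Also: score merges 667 nm fluorescence with signal-to-noise of each printed compound spot.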 The following applies: higher = more signal.
The nature of assay [10]: binders of probe aHhip on microarray, primary screen, stem cell growth factor project, biochemical, small-molecule microarray, fluorescence 635/667 (AID 1087).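 Also: score merges spot fluorescence at 667nm with spot signal to noise ratio.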 To be noted: higher = more signal.
Assay [11] has as its system PRMT1 (protein arginine N-methyltransferase 1). Nature of the assay: small molecules binding arginine methyltransferase PRMT1 – biochemical, small-molecule microarray, 635 nm fluorescence, primary screen (AID 1088).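 Also: binding of Prmt1 protein to compounds spotted on small-molecule microarray slides.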 To be noted: higher = more signal.
A short description of assay [12]: growth effects on S. cerevisiae YJM789 – YJM789 clinical isolate, OD600, 24 h, basal, primary screen (AID 1089).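 Also: growth of clinical yeast isolate S. cerevisiae YJM 789 seeded 1000 cells per well; test concentration not given here.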 To be noted: higher = more signal, called active from +8 up or from −8 down.
Assay [13] in a line: S. pombe growth modifiers, basal conditions – strain 972, OD600, 24 h, no modulator, primary screen (AID 1090).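 Also: basal condition with compound alone and no growth modifier present; test concentration not given here.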 The following applies: S. pombe 972 growth, higher = more signal, called active from +8 up or from −8 down.
Assay [14] is described as follows: budding yeast growth modifiers under rapamycin – strain BY4716, OD600, 96 h, primary screen (AID 1091). Also: test concentration not given here. To be noted: S. cerevisiae BY4716 + rapamycin, higher = more signal, called active from +8 up or from −8 down.
The target of assay [15] is Torsin-1A-interacting protein 2 (Homo sapiens) (UniProt Q8NFQ8). Nature of the assay: small molecules binding lysate-expressed LULL1 – cell lysate, human LULL1 lysate, 635/667 nm fluorescence, primary screen (AID 1092).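 Also: score merges per-feature 667 nm fluorescence with signal-to-noise.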 To be noted: small-molecule microarray, hLULL1 lysate binding, 635 nm fluorescence; higher = more signal.
Chain of Torsin-1A-interacting protein 2 (Homo sapiens) (Q8NFQ8 whole entry, looked up): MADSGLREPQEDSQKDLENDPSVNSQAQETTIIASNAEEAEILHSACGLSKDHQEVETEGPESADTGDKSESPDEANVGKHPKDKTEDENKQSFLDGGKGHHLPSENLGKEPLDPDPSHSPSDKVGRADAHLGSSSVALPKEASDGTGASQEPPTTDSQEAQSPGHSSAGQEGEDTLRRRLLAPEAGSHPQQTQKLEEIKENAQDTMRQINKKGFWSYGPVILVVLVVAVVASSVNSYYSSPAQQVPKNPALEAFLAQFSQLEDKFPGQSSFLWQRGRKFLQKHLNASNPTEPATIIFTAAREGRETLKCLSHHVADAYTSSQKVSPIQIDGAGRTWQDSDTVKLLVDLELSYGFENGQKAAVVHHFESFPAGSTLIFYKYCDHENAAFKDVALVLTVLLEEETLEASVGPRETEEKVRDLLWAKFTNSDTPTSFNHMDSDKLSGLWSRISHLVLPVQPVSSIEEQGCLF
The nature of assay [16]: optical density change of DRC41 E. coli – strain DRC41, OD650, 24 h, E. coli filamentation project, primary screen (AID 1093).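 Also: MC1000 strain lacking acrAB efflux and sulA so SOS filamentation is blocked; test concentration not given here.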 The following applies: E. coli DRC41 growth, higher = more signal, called active from +8 up or from −8 down.
Assay [17] can be described thus: probe aLefty2 binding to arrayed compounds – biochemical, biotinylated probe, 635/667 nm fluorescence, primary screen (AID 1094).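 Also: score merges spot fluorescence near 667 nm with spot signal-to-noise ratio.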 The following applies: small-molecule microarray, higher = more signal.
Assay [18] concerns Noggin (protein binding on small-molecule microarray). Nature of the assay: small molecules binding Noggin protein – biochemical, 635/667 nm fluorescence, primary screen (AID 1095).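 Also: score merges 667 nm feature fluorescence with signal to noise over triplicate slides.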 To be noted: 635 nm fluorescence, higher = more signal.
Assay [19] addresses Neurogenic locus notch homolog protein 3 (Homo sapiens) (UniProt Q9UM47). Nature of the assay: small molecules binding NOTCH3 protein – biochemical, 635/667 nm fluorescence, primary screen (AID 1096). To be noted: small-molecule microarray, 635 nm fluorescence, higher = more signal.
A short description of assay [20]: probe aEGFR binding to arrayed compounds – biochemical, biotinylated probe, 635/667 nm fluorescence, primary screen (AID 1097).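 Also: probe is a biotinylated anti-EGFR antibody binding compounds printed on slides; score combines fluorescence near 667 nm and signal to noise of each spot.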 The following applies: small-molecule microarray, higher = more signal.

Activity calls are given as the source filed them.

Chain of Neurogenic locus notch homolog protein 3 (Homo sapiens) (Q9UM47 whole entry, looked up): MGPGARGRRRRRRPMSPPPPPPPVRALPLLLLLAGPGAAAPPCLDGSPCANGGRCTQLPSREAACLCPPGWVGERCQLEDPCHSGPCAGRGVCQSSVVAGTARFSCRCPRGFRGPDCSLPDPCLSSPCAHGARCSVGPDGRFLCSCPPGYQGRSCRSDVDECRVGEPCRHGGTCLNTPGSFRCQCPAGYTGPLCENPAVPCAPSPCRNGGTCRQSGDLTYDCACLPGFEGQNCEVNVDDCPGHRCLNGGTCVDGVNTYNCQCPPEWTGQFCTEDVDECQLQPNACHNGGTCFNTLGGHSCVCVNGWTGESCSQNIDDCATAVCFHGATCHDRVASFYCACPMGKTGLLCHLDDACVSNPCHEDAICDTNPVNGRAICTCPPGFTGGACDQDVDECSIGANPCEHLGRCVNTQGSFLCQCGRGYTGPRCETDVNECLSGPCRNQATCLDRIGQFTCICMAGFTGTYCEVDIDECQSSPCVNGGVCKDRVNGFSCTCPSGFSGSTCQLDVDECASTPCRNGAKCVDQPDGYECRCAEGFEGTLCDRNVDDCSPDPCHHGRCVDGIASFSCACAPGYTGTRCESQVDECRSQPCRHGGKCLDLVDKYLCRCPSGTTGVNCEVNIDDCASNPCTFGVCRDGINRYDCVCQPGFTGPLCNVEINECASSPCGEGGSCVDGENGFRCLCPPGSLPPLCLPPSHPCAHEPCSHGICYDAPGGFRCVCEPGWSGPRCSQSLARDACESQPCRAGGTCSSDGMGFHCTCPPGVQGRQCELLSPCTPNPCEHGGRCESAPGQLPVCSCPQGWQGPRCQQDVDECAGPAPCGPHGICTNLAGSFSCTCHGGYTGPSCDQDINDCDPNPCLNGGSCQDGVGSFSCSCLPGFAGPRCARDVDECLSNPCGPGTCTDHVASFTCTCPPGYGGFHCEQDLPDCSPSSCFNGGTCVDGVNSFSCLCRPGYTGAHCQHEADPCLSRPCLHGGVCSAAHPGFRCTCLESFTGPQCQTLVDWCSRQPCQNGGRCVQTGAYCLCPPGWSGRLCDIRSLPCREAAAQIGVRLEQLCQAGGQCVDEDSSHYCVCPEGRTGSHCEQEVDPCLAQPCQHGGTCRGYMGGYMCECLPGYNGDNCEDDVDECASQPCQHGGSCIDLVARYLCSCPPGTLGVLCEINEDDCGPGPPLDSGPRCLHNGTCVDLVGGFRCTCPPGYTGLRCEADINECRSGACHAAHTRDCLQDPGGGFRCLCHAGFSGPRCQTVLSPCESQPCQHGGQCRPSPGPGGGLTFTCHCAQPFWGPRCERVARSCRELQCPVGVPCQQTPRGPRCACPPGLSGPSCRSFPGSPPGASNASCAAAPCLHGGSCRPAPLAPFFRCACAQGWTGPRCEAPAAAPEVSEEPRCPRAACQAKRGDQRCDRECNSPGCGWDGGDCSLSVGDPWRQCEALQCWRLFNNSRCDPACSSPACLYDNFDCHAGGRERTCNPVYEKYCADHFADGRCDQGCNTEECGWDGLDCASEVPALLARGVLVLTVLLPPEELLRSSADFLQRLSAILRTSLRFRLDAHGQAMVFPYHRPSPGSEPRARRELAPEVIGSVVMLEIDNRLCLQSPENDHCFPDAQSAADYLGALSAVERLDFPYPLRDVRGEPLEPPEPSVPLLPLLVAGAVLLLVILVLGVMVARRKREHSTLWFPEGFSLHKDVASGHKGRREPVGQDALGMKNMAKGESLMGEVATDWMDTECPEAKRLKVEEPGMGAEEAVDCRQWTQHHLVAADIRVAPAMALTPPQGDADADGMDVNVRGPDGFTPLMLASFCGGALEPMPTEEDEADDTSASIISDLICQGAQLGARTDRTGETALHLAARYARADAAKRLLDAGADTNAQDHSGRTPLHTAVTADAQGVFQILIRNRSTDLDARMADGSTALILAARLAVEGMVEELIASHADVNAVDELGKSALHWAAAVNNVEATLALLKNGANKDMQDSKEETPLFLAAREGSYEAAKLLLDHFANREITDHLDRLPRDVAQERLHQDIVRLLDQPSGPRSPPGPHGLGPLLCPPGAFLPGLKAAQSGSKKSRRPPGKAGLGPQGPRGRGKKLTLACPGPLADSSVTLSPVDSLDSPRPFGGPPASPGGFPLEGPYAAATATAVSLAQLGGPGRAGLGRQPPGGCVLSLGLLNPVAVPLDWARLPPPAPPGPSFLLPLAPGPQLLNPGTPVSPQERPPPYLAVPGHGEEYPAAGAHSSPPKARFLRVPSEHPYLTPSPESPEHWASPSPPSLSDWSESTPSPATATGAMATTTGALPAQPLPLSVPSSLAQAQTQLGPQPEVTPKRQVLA

Regarding `O=C1C2C=CC(C(O)c3cccc(O)c3)N(Nc3ccccc3F)C2C(=O)N1c1ccccc1` (stereo not given), the composite z-score in assay [1] is 0.0355; in [2], 0.74; in assay [3], -0.0005; in assay [4], -0.0284; in [5] it was 0.0745; in assay [6], 0.445. Besides, the composite z-score in assay [7] was 0.218; in assay [9], 0.725; in assay [10], -0.437; in [11], 0.788; in assay [15] it was 1.88; in assay [17], -0.192. In addition, the composite z-score was -0.171 in assay [18], 0.552 in assay [19] and -0.13 in assay [20]. For the same molecule, the z-score in [8] is 2.18 (inactive); in assay [12] it was -25 (active); in [13] it was -8.06 (active); in assay [14] it was -1.5 (inactive); in [16] it was 1.94 (inactive).

`O=C(NCCO)C1=C[C@H](Oc2ccccc2I)[C@@H](O)[C@H](NCc2ccc(F)cc2)C1`: the composite z-score is 0.175 in assay [1]; 0.917 in assay [2]; -0.145 in assay [3]; 1.38 in assay [4]; -0.627 in assay [5]; -0.835 in assay [6]. Further, the composite z-score in assay [7] was -1.68; in assay [9], -0.459; in assay [10], 0.0722; in [11], 0.517; in [15], -0.992; in assay [17], -0.212. In addition, the composite z-score in assay [18] is 1.66; in assay [19], -0.0545; in assay [20], -0.202. Also, the z-score in assay [8] was -0.766 (inactive); in assay [12], 0.0567 (inactive); in [13] it was -20.5 (active); in [14], -0.455 (inactive); in assay [16], -0.909 (inactive).

With `COC(=O)c1ccc([C@H](NC(=O)c2ccccc2)[C@]2(C)C[C@H]2C2CCCCC2)cc1`, the composite z-score in assay [1] is 0.735; in [2] it was -0.678; in assay [3], 0.056; in [4], 0.172; in assay [5], 1.22; in assay [6] it was 1.18. For the same molecule, the composite z-score in assay [7] came to 0.678; in assay [9], 0.86; in assay [10], 0.245; in assay [11], 0.0232; in [15] it was 3.03; in assay [17] it was 0.223. For the same molecule, the composite z-score in assay [18] was -0.178; in [19], 1.05; in [20], -0.116. Further, the z-score in assay [8] is -1 (inactive); in assay [12], 0.696 (inactive); in assay [13], 1.52 (inactive); in [14] it was -1.23 (inactive); in assay [16], -1.38 (inactive).

Take `COCCOC(=O)N1C(=O)[C@@]2(c3cc(C#CC4=CCCCC4)ccc31)[C@H](C(=O)N1CCc3cc(OC)c(OC)cc3C1)[C@H]1C(=O)O[C@H](c3ccccc3)[C@H](c3ccccc3)N1[C@@H]2c1ccc(O)cc1`: the composite z-score in [1] is -0.0908; in assay [2], 0.271; in assay [3], 0.0216; in assay [4] it was 1.15; in [5], 1.5; in assay [6] it was 1.79. For the same molecule, the composite z-score in assay [7] was found to be 1.25; in assay [9] it was 0.153; in assay [10], 0.0515; in assay [11] it was 1.5; in assay [15], 2.68; in assay [17], 1.08. For the same molecule, the composite z-score in [18] is 0.552; in assay [19], 1.16; in assay [20] it was 0.657. In addition, the z-score was -0.514 (inactive) in [8]; 1.68 (inactive) in assay [12]; 0.94 (inactive) in [13]; 2.7 (inactive) in [14]; 0.951 (inactive) in [16].

Regarding `CC1CC/C=C\[C@H]2OC34C=CCN(CCN5CCOCC5)C(=O)[C@H]3N(CCCCCCO)C(=O)[C@@H]4C2C(=O)O1` (stereo not given in full), the composite z-score was -0.0847 in assay [1]; -0.686 in assay [2]; -0.129 in assay [3]; -0.445 in [4]; -0.894 in [5]; -0.539 in assay [6]. For the same molecule, the composite z-score in assay [7] was 1.44; in [9] it was -0.493; in assay [10] it was -0.171; in assay [11], -0.592; in [15], 0.318; in [17], -0.192. Besides, the composite z-score in assay [18] is -0.403; in assay [19], -0.218; in [20], -0.278. The z-score in assay [8] is 0.647 (inactive); in [12], 0.0356 (inactive); in assay [13], -0.573 (inactive); in assay [14], 0.132 (inactive); in assay [16] it was -0.263 (inactive).
